These compounds were tested against Estrogen receptor beta (Homo sapiens) (UniProt Q92731) (assay: ERbeta ligand binders by competition, primary screen, cell-based, Cos7 ERbeta-GFP, flow cytometry (AID 1210;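 also: 0% = DMSO vehicle wells and 100% = complete loss of labeled estradiol signal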)). Conditions: fluorescent estrogen binding, ligand binding inhibition, at 0.1 µM, stronger effect = higher value.
Estrogen receptor beta (Homo sapiens), sequence (Q92731 whole entry, looked up): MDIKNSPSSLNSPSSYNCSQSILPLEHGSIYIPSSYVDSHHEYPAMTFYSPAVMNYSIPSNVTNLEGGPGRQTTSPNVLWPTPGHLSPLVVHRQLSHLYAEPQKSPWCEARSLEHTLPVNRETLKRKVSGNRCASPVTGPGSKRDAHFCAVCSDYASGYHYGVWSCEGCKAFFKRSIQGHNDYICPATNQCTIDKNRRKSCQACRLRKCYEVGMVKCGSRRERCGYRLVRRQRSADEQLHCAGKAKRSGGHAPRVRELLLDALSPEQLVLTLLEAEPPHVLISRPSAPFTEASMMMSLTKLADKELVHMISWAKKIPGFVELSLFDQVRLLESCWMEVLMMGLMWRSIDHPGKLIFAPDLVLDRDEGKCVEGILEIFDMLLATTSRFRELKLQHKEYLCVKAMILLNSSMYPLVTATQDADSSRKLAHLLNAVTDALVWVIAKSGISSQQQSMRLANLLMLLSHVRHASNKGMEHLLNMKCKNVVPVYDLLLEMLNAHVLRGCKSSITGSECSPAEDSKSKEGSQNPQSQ

SMILES | inhibition
O=C(COC(=O)CCC(=O)c1cccs1)NCc1ccco1 | 12%
O=C(c1cc2ncc(Br)cn2n1)N1CCOCC1 | 41%
CCOc1ccc(Nc2oc(-c3ccccc3Cl)nc2C#N)cc1 | 43%
Cc1ccc(OCCN2CCN(CC(O)Cn3c4ccccc4c4ccccc43)CC2)cc1 (stereo not drawn) | 31%
CC(=O)c1sc2nc(SCC(=O)N3CCCCC3)[nH]c(=O)c2c1C | 12%
C[C@@H]1O[C@@H](Oc2c(-c3cc(O)c(O)c(O)c3)oc3cc(O)cc(O)c3c2=O)[C@H](O)[C@H](O)[C@H]1O | 30%
Cc1oc2cc(O)ccc2c(=O)c1Oc1ccccc1 | 37%
CSc1ccc(S(=O)(=O)Nc2cccc(F)c2)cc1 | 75%
c1ccc(Cc2nnc3sc(-c4ccco4)nn23)cc1 | 60%
O=C1OC(c2ccc(O)cc2)(c2ccc(O)cc2)c2ccccc21 | 11%
Nc1ccc(N2CCN(C(=O)c3ccco3)CC2)cc1 | 25%
O=C(Cc1ccccc1)Nc1ccc2oc(-c3cccnc3)nc2c1 | 20%
CCn1nnc(NC(=O)CSc2ccc(Cl)cc2)n1 | 68%
